# Data reported in PubChem BioAssay (EPA / NIEHS).
# Results filed as inconclusive are left out. Calls of active or inactive are those of the source. The calls were made as follows: active = hit-call score of the fitted dose curve at least 0.9, where 1 is the maximum; inconclusive = response in the unintended direction; inactive = score below 0.9.
# Target: Nucleoli Translocation, AR (gene 367) (UniProt P10275)
# Test: UPITT_HCI_U2OS_AR_TIF2_Nucleoli_Antagonist: University of Pittsburgh U2OS Androgen Receptor-Transcriptional Intermediary Factor 2 (AR-TIF2) Antagonism High Content Imaging Assay for Nucleoli Translocation (AID 2283997)
# Description: UPITT_AR_TIF2_PPIB is a cell-based, high-content imaging assay that uses U2OS, a human osteosarcoma cell line, expressing a human androgen receptor fused to red fluorescent protein and the coactivator TIF2 fused to green fluorescent protein. UPITT_HCI_U2OS_AR_TIF2_Nucleoli_Antagonist is one of four assay components measured from the UPITT_AR_TIF2_PPIB assay. It is designed to make measurements of red fluorescence localized in the nucleolar region of the cell nucleus as detected with high-content fluorescent imaging.Data from the assay component UPITT_HCI_U2OS_AR_TIF2_Nucleoli_Antagonist was analyzed into 1 assay endpoint. This assay endpoint, UPITT_HCI_U2OS_AR_TIF2_Nucleoli_Antagonist, was analyzed in the positive analysis fitting direction relative to DHT as the baseline of activity. Using a type of binding reporter, measures of receptor for loss-of-signal activity can be used to understand the binding at the pathway-level as it relates to the gene AR.
# Daughter plates containing 2 uL of 10 mM compounds in DMSO were prepared and replicated from the 384-well Library of Pharmacologically Active Compounds (LOPAC) master plates using the Bravo outfitted with a 384-well transfer head. Aluminum adhesive plate seals were applied with an Abgene Seal-IT 100 (Rochester, NY) plate sealer, and the plates were stored at -20 C in a Matrical MatriMinistore (Spokane, WA) automated compound storage and retrieval system. For screening, LOPAC daughter plates were withdrawn from -20C storage, thawed to ambient temperature, centrifuged 1-2 min at 50 g, and the plate seals were removed before the transfer of 98 uL of serum-free tissue culture medium (SFM) into wells using the BioTek Microflo liquid handler (BioTek, Winooski, VT) to generate a 200 uM intermediate stock concentration of library compounds (2.0% DMSO). The diluted compounds were mixed by repeated aspiration and dispensation using a 384-well P30 dispensing head on the Evolution P3 (EP3) liquid handling platform (PerkinElmer, Waltham, MA) and then 5 uL of diluted compounds was transferred to the wells of assay plates. In the LOPAC screen, compounds were individually tested at a final concentration of 20 uM (0.2% DMSO). After the diluted compounds had been transferred from the daughter plates to the primary HCS assay plates, aluminum adhesive plate seals were applied and the diluted daughter plates were stored frozen at -20C. To confirm active compounds identified in the primary screen, we withdrew the LOPAC daughter plates containing the 200 uM intermediate concentration of library compounds (2.0% DMSO) from -20C storage, thawed them to ambient temperature, centrifuged them for 1-2 min at 50 g, and removed the plate seals. A work list was generated to direct the Multiprobe Janus liquid handling platform (PerkinElmer) to cherry pick 75 uL from the wells of the diluted daughter plates that were flagged active in the primary screen and to reformat these into a 384-well plate hit confirmation daughter plate. Five microliters of primary HCS active compounds was then transferred into triplicate wells of assay plates using a 384-well P30 dispensing head on the Evolution P3 (EP3) liquid handling platform (PerkinElmer). […] Daughter plates containing 2 uL of the serially diluted compounds in DMSO were prepared and replicated from the 384-well serial dilution master plates using the Bravo outfitted with a 384-well transfer head. Aluminum adhesive plate seals were applied and plates were stored at -20C. […] The ImageXpress Ultra (IXU) platform (Molecular Devices LLC, Sunnyvale, CA) and The ImageXpress Micro (IXM) platform were used for imaging.
# Sequence of Nucleoli Translocation, AR (gene 367) (P10275 whole entry, looked up): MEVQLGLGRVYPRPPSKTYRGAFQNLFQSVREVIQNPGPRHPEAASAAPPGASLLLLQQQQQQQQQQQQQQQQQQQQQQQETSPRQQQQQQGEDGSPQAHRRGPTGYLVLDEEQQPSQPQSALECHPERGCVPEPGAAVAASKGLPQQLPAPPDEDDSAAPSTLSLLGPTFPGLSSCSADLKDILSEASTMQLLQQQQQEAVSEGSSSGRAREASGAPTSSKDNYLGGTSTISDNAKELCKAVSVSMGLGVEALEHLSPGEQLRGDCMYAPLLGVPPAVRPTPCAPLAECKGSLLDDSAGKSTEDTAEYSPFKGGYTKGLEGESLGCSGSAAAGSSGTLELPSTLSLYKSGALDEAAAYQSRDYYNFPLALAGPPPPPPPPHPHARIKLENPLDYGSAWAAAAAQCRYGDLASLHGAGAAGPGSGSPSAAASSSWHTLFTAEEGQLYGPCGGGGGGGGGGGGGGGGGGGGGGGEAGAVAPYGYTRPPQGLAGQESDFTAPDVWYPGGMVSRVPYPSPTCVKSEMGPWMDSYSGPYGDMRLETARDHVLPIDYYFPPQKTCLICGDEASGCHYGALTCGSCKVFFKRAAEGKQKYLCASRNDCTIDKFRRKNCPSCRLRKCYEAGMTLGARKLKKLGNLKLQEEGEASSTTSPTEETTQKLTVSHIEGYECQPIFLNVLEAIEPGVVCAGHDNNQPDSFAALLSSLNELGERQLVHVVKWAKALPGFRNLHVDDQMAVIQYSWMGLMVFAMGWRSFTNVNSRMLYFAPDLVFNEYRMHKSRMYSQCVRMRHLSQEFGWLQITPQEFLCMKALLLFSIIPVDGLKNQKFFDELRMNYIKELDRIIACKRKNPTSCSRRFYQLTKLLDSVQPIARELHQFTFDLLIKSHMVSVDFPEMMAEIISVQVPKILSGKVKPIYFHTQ
SMILES,outcome,AC50
O=C(NS(=O)(=O)/C=C/c1cccs1)c1ccc(F)cc1Br,inactive,–
Cc1cc(SC2=C(O)C[C@@](CCc3ccc(N)cc3)(C(C)C)OC2=O)c(C(C)(C)C)cc1CO,inactive,–
O=C1OC(c2ccc(O)cc2)(c2ccc(O)cc2)c2ccccc21,–,86.2 µM (active)
CCN(CC)CCOc1ccc(C(=C(Cl)c2ccccc2)c2ccccc2)cc1,inactive,–
C=CCCCCCCCCCCCC,inactive,–
NCCOCCOCCN,inactive,–
Cc1ccc(-c2cc(C(F)(F)F)nn2-c2ccc(S(N)(=O)=O)cc2)cc1,–,26.6 µM (active)
CC(C)OC(=O)C(C)(C)Oc1ccc(C(=O)c2ccc(Cl)cc2)cc1,inactive,–
O=C(Oc1ccccc1)c1cccc(C(=O)Oc2ccccc2)c1,inactive,–
CC1=C(C)S(=O)(=O)CCS1(=O)=O,inactive,–
CSc1ccc(Oc2ccc(S(N)(=O)=O)cc2CN(C)C)cc1C,inactive,–
C#CC(O)C(CC)CCCC (stereo not drawn),–,22.5 µM (active)
O=C1CCCCC1,inactive,–
O=Cc1ccccc1C=O,inactive,–
CCC(C)N(C)C(=O)c1cc2ccccc2c(-c2ccccc2Cl)n1 (stereo not drawn),inactive,–
Nc1nc(=S)c2[nH]cnc2[nH]1,inactive,–
CCCCCCCCCC[N+](C)(C)[O-],inactive,–
CCOCCOCCO,inactive,–
